In PubChem BioAssay (Tox21):
Records with an inconclusive call do not appear. Active and inactive are the calls of the source. Calls come from the whole dose curve; as a rule, active = well fitted activation curve with a large enough effect in the repeat runs; inconclusive = weak or mixed curves, or effect the other way; inactive = no such curve, though single readings can be large or run the other way.
% is set by controls: 0 for no effect and ±100 for the full control effect.

Test: qHTS assay to identify small molecule agonists of the estrogen related receptor signaling pathway with the pleiotropic PPARgamma coactivator (PGC) from Tox21 10K library (AID 1224842); note: nearly all actives have a fitted effect of over 15% in size
Conditions: PGC/ERR reporter cell line, luciferase ONE-Glo, 18 h; series mostly up to 92.4 µM; activation: at the top concentration
Description: National Center for Advancing Translational Sciences [NCATS] NIH Chemical Genomics Center [NCGC] U.S. Environmental Protection Agency [EPA] National Institutes of Environmental Health Sciences [NIEHS] National Toxicology Program [NTP] Assay overview: Estrogen related receptors (ERRs), the first orphan nuclear receptors discovered, play an important role in the control of cellular energy metabolism. ERRs are required for high-energy production in response to the environmental challenges. The pleiotropic PPARgamma coactivator (PGC) is a major partner of ERR and a key regulator in energy homeostasis. Together they have been implicated in the etiology of metabolic disorders such as Type 2 diabetes and metabolic syndrome. ERR-alpha was also identified as an adverse marker for breast cancer progression; ERR-alpha-positive tumors have a poor prognosis. To screen and to identify environmental compounds that perturb the PGC/ERR signaling pathways could provide valuable information for potential therapeutic or preventive measures in the treatment of metabolic disease. For identifying PGC/ERR agonists, PGC/ERR cell line (provided by NTP) has been used to screen Tox21 10K library.
Assay Protocol Summary: The PGC/ERR cells were dispensed at 2,000 cells/5 ul/well in 1536-well white plates using a Multidrop dispenser. After the assay plates were incubated at a 37 C/5% CO2 incubator for 6 hours, 23 nL of compounds dissolved in DMSO, positive and negative controls or DMSO only was transferred to the assay plate by a pin tool. The plates were incubated at 37 C for 18 hours. 4 ul/well of One-Glo reagent was added into the assay plates using a Flying Reagent Dispenser. After 30-minute incubation at room temperature, the luminescence intensity in the plates was measured using a ViewLux plate reader.
In the case of `CCC#N`, the “activation” value is reported as 0.182% (inactive).
For `CNC(=O)Oc1ccc(N(C)C)c(C)c1`, the “activation” value was 6.25% (inactive).
For `C#CCN1C(=O)COc2cc(F)c(N3C(=O)C4=C(CCCC4)C3=O)cc21`, the “activation” value was -10.8% (inactive).
For `C=C(C)CN(CC)c1c([N+](=O)[O-])cc(C(F)(F)F)cc1[N+](=O)[O-]`, the “activation” value was 0.727% (inactive).
For `C=CCC1=C(C)[C@@H](OC(=O)[C@@H]2[C@@H](C=C(C)C)C2(C)C)CC1=O`, the “activation” value was -18.9% (inactive).
With `CN(C)CCc1ccc(O)cc1` the “activation” value was 4.16% [at 42.5 µM] (inactive).
With `CCCCc1c(C)nc(NCC)[nH]c1=O` the “activation” value was 0.948% (inactive).
In the case of `CC1COC2(c3ccccc3Cl)c3cc(Cl)ccc3NC(=O)CN12` (stereo not given), the “activation” value is reported as -17% [at 42.5 µM] (inactive).
For `COC(=O)COc1ccc(Cl)cc1Cl`, the “activation” value was 4.36% (inactive).
With `CC1(C)COP(Oc2ccccc2)OC1` the “activation” value was 1.37% (inactive).
In the case of `CC(C)CC(N(C)C)C1(c2ccc(Cl)cc2)CCC1` (stereo not given), the “activation” value is reported as 0.227% [at 42.5 µM] (inactive).
With `COc1cccc2c1cc([N+](=O)[O-])c1c(C(=O)O)cc3c(c12)OCO3` the “activation” value was -5.41% (inactive).
For `N#CC(CCc1ccc(Cl)cc1)(Cn1cncn1)c1ccccc1` (stereo not given), the “activation” value was -40.1% (inactive).
With `CS(=O)(=O)c1cc(C(F)(F)F)ccc1C(=O)c1cnoc1C1CC1` the “activation” value was -0.424% (inactive).
For `CCOP(=S)(Oc1cnc(C(C)(C)C)nc1)OC(C)C` (stereo not given), the “activation” value was -5.55% (inactive).
With `CCCCN(CCCCO)N=O` the “activation” value was -0.492% (inactive).
In the case of `CCC(C)(C)c1cc(-n2nc3ccccc3n2)c(O)c(C(C)(C)CC)c1`, the “activation” value is reported as -20.7% (inactive).
In the case of `CCOC(=O)CP(=O)(OCC)OCC`, the “activation” value is reported as 0.852% (inactive).
For `O=C(Nc1ccccc1)N(Cc1ccc(Cl)cc1)C1CCCC1`, the “activation” value was -14.2% (inactive).
In the case of `CC(=O)Nc1cc([As](=O)(O)O)ccc1O`, the “activation” value is reported as -4.04% [at 42.5 µM] (inactive).
In the case of `CC1(C(=O)Nc2ccc(O)c(Cl)c2Cl)CCCCC1`, the “activation” value is reported as -10.8% (inactive).
With `CCS(=O)(=O)C(C)(C)S(=O)(=O)CC` the “activation” value was -0.0465% [at 42.5 µM] (inactive).
In the case of `O=c1oc2ccccc2c(O)c1C1CCCc2ccccc21` (stereo not given), the “activation” value is reported as -15.5% (inactive).
For `CC(Oc1ccc(Oc2ncc(C(F)(F)F)cc2Cl)cc1)C(=O)O` (stereo not given), the “activation” value was -15.6% (inactive).
In the case of `N#CCBr`, the “activation” value is reported as -1.19% (inactive).
For `Fc1ccc(C2(Cn3cncn3)OC2c2ccccc2Cl)cc1` (stereo not given), the “activation” value was -19.8% (inactive).
With `CCCCCCI` the “activation” value was -2.01% (inactive).
In the case of `COc1cccc(C(=O)NN(C(=O)c2cc(C)cc(C)c2)C(C)(C)C)c1C`, the “activation” value is reported as -1.71% (inactive).
In the case of `C1CCC(C2CCCCC2)CC1`, the “activation” value is reported as -0.984% (inactive).
In the case of `CCNc1nc(NC(C)C)nc(OC)n1`, the “activation” value is reported as 6.6% (inactive).
For `O=NN1CCN(N=O)CC1`, the “activation” value was 2.96% (inactive).
In the case of `COP(=S)(OC)Oc1c(Cl)cc(C)cc1Cl`, the “activation” value is reported as -0.59% (inactive).
In the case of `O=CNC(N1CCN(C(NC=O)C(Cl)(Cl)Cl)CC1)C(Cl)(Cl)Cl` (stereo not given), the “activation” value is reported as -7.43% (inactive).
In the case of `CC(COc1ccc(Oc2ccccc2)cc1)Oc1ccccn1` (stereo not given), the “activation” value is reported as 7.86% (inactive).
In the case of `C[C@H]1CCC[C@H](O)CCCCCc2cc(O)cc(O)c2C(=O)O1`, the “activation” value is reported as -24.6% (inactive).
For `COC(=O)c1ccccc1S(=O)(=O)NC(=O)N(C)c1nc(C)nc(OC)n1`, the “activation” value was -5.22% (inactive).
In the case of `CCCCCCBr`, the “activation” value is reported as -3.61% (inactive).
With `N#CCNCC#N` the “activation” value was 5.57% (inactive).
In the case of `N#Cc1c(Cl)cccc1Cl`, the “activation” value is reported as 4.08% (inactive).
With `CC(C)COP(=O)(OCC(C)C)OCC(C)C` the “activation” value was -1.07% (inactive).
